# Source: PubChem
# The list is not random: actives were taken first. Their share in the collection is about 3.1%.
# TSHR antag: Antagonists of the Thyroid Stimulating Hormone Receptor: HTS campaign; activity change, negative = inhibition, % at 11.5 µM; AID 504810, 2011; TSHR-expressing cells, TSH-stimulated cAMP HTRF, 2 h; active compounds read low; Thyrotropin receptor (Homo sapiens), P16473; 330,000 compounds, 0.2% hits;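 active means activity change below a set negative limit, meaning inhibition stronger than a set level, cut at about -70% in these data; inconclusive means activity change between two set negative limits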; further: on the % scale 0 is the no-effect control and ±100 the full control effect
#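 TSHR-expressing cells, 200/well, pre-treated with compound, then stimulated with EC80 TSH (4nM final) for 2 hours at 37 deg C. cAMP measured by competitive HTRF: anti-cAMP cryptate antibody in lysis buffer plus cAMP-d2, read after 30 minutes at room temperature.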
# VDR inhibitor: Inhibitors of the vitamin D receptor (VDR): qHTS. Potency, µM, without a hit: max response, negative = inhibition, usual class: inhibitors. VDR-SRC2-3 peptide fluorescence polarization, 2 h. AID 504847, 2011. Vitamin D3 receptor (Homo sapiens), P11473. 400,000 compounds, 0.93% hits; further: potency means the concentration at half of the fitted maximal effect; on the % scale 0 is the no-effect control and ±100 the full control effect
# Target sequence (P11473 whole entry, looked up): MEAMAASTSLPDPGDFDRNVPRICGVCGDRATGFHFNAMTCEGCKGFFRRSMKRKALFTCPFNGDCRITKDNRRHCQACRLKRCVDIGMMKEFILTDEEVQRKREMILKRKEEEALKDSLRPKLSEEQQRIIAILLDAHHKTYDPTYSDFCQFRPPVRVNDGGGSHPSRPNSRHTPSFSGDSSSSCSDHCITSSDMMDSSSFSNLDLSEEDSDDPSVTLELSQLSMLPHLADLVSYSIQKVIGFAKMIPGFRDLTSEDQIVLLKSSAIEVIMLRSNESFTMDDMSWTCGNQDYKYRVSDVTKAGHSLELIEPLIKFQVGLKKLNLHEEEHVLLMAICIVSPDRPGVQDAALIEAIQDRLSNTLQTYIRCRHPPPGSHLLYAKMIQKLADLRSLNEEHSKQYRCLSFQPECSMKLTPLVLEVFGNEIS
#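 FP read-out; VDR + SRC2-3 coactivator peptide; 23 nl compound by pintool; 2 h RT incubation; reagents held at 4 deg C, protected from light.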
# Vif-APOBEC3F blk: qHTS for Inhibitors of Vif-A3F Interactions: qHTS. HeLa A3F-eYFP + Vif (tagged APOBEC3F with the HIV-1 protein that degrades it), YFP fluorescence increase. Potency, µM (highest dose often 46.1 µM), for the others: at the highest dose activity, negative = active. 390,000 compounds, 0.2% hits. AID 602313, 2012; further: potency means the concentration at half of the fitted maximal effect; % of control where 0% means no effect; nearly all actives have a fitted effect of over 65% in size
#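 HeLa cells stably expressing A3F-eYFP plus Vif, plated and incubated overnight at 37 deg C, then exposed to compounds overnight at 37 deg C. Blocked degradation read as raised yellow fluorescence (Ex 488/Em 500-530).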
# Vif-A3G inh: qHTS for Inhibitors of Vif-A3G Interactions: qHTS | DNA dC->dU-editing enzyme APOBEC-3G (Homo sapiens), Q9HC16 | HeLa A3G-eYFP + Vif (tagged APOBEC3G with the HIV-1 protein that degrades it), YFP fluorescence, overnight | Potency, µM (highest dose often 46.1 µM), for inactives: at the top dose activity, negative = active, most hits filed as inhibitors | 410,000 compounds, 0.076% hits; further: potency means the concentration at half of the fitted maximal effect; on the % scale 0 is the no-effect control and ±100 the full control effect; nearly all actives have a fitted effect of over 60% in size
#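 HeLa cells stably expressing Vif and C-terminally eYFP-tagged A3G, seeded overnight at 37 deg C, then exposed to compound by pintool overnight at 37 deg C. Rise in yellow fluorescence (Ex 488/Em 500-530, Acumen) marks blocked Vif-driven A3G degradation.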
# PLK1 PBD block: qHTS for Inhibitors of PLK1-PDB (polo-like kinase 1 - polo-box domain): Primary Screen; Potency, µM, for the others: max response, negative = inhibition, most hits filed as inhibitors; Serine/threonine-protein kinase PLK1 (Homo sapiens), P53350; 360,000 compounds, 2.8% hits; Plk1 PBD binding of FITC phosphopeptide, fluorescence polarization; further: potency means the concentration at half of the fitted maximal effect; series mostly up to about 57 µM; on the % scale 0 is the no-effect control and ±100 the full control effect; nearly all actives have a fitted effect of over 65% in size
# Starred values were filed as active, the others as inactive; ? = inconclusive; / = not tested or not shown; ! = not active in a repeat. Unless noted, the call rests on the fitted dose curve; in most records, active means well fitted curve in the direction sought with a large enough effect; inconclusive means small, poorly fitted or top-dose-only effect, or another doubt; inactive means no such curve, though single readings can be large; an effect the other way counts as inactive or inconclusive.
SMILES,TSHR antag,VDR inhibitor,Vif-APOBEC3F blk,Vif-A3G inh,PLK1 PBD block
CC1C/C(=C/c2ccco2)C(=O)/C(=C/c2ccco2)C1 (stereo not given),9,/,/,/,/
CN1CCN(CCCOc2ccc(-c3ccccc3)cc2)CC1,17,-19%,-2%,0%,21µM*
O=C1NC(=S)S/C1=C\c1ccc2ccccc2c1,-49,6%,-1%,0%,30µM*
COc1ccccc1/C=C1\SC(=S)N(NS(=O)(=O)c2ccc(C)cc2)C1=O,-3,-3%,-5%,-9%,27µM*
COC(=O)c1cc(NC(=O)c2cccs2)ccc1N1CCOCC1,6,?,13%,-2%,27µM*
NC(=S)NNc1c(F)c(F)c(F)c(F)c1F,6,-3%,2%,-15%,27µM*
CC(C)CCOc1ccc(CC(=O)NO)cc1,/,/,/,2%,/
CC(/C=C/c1ccccc1F)=N\NC(=O)c1ccccc1,-7,13%,8%,0%,-3%
COC(=O)/C=C1\S/C(=N/N=C/c2ccc(Cl)cc2)NC1=O,-1,-14%,-4%,-4%,30µM*
COc1cc(/C=N/O)ccc1Oc1ccc([N+](=O)[O-])cc1[N+](=O)[O-],-11,-10%,1%,2%,-28%
COc1cc(/C=C/C(=O)c2ccc(C)cc2)ccc1OCC#N,-10,50µM*,-17%,-28%,-1%
COc1ccc(CN(Cc2ccco2)c2cnc(S(C)(=O)=O)nc2C(=O)Nc2ccc(C)c(C)c2)cc1,/,1%,3%,4%,/
Clc1ccc(-n2nnc(-c3nccs3)n2)cc1Cl,-5,-20%,0%,0%,27µM*
N#C/C(=C\c1ccc(Sc2ccccc2)o1)c1nc2ccccc2[nH]1,-22,-7%,?,?,-9%
CCn1c(SCC(=O)Nc2cccc(OC)c2)nc2ccccc2c1=O,4,-15%,6%,-12%,-9%
O=C1C(=O)N(CCN2CCOCC2)C(c2ccccc2)/C1=C(\O)c1ccc2c(c1)OCCO2 (stereo not given),24,2%,5%,1%,-1%
S=c1cnc2ccccc2[nH]1,2,?,3%,1%,12µM*
O=C(Cn1nc(C(=O)O)c2ccccc2c1=O)c1cc(F)ccc1F,-12,?,3%,-1%,17µM*
O=C(NCc1cc(C(F)(F)F)ccc1Cl)c1cccc2c1C(=O)c1ccc(N3CCOCC3)cc1S2(=O)=O,-3,-22%,10µM*,3%,-12%
CC(NC(=O)c1cncc(Br)c1)c1ccc(S(N)(=O)=O)cc1 (stereo not given),3,-10%,3%,6%,-9%
CN1/C(=N\O)c2cccc3cccc1c23,-5,?,-4%,4%,27µM*
COc1cccc([C@@H]2Oc3ccc(Br)cc3C[C@H]2O)c1,/,-5%,/,/,/
O=C1c2ccccc2C(=O)N1OS(=O)(=O)c1ccc(F)cc1,13,-2%,-13%,0%,5.3µM*
Cc1ccc(F)cc1NC(=O)CCc1c(C)nn(-c2ccc(N3CCCC3)nn2)c1C,/,13%,-7%,-4%,/
CC(C)(CO)C(O)C(=O)NCCCC(=O)O (stereo not given),/,1%,/,/,/
SMILES,TSHR antag,VDR inhibitor,Vif-APOBEC3F blk,Vif-A3G inh,PLK1 PBD block
CCCCN(C)c1nc(-c2ccco2)c2c(c1C#N)CC(C)(C)OC2,18,20µM*,-16%,?,30µM*
CC[N+]1(CC(=O)c2ccc(I)cc2)CCCCC1,/,/,/,-5%,/
Nc1ccc(O)c(C(=O)O)c1,/,45µM*!,/,/,/
O=C(CSc1ccccn1)Nc1ccc2c(c1)C(=O)c1ccccc1C2=O,-16,-24%,-4%,-11%,0%
Cc1oc2c(cc(NS(=O)(=O)c3ccc(C(C)C)cc3)c3ccccc32)c1C(=O)O,-12,-3%,?,-9%,19µM*
CCOC(=O)c1c(NC(=O)c2cc(-c3ccc(Cl)cc3)on2)sc(C)c1C,/,-16%,1%,2%,/
C=CCSc1nnc(C)c(/C=C/Nc2ccc(Cl)cc2)n1,-6,-1%,25µM*,?,?
Cc1ccc(S(=O)(=O)N(CC(=O)Nc2ccccc2C(=O)O)c2ccc(Cl)cc2)cc1,-6,-27%,-1%,-7%,38µM*
COc1ccc(NC(=O)Cc2c[nH]c3ccccc23)cc1S(=O)(=O)N1CCOCC1,-3,2%,-1%,-6%,6%
